From PubChem BioAssay (NCI) come the findings set out here.

Experiment [1] can be described thus: NCI Yeast Anticancer Drug Screen. Data for the rad50 strain (AID 155).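 Also: 0% = growth of vehicle-only cultures of the same strain.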 As to conditions: S. cerevisiae rad50 strain growth inhibition, active compounds read high. The gist of the method: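 Readout: growth inhibition relative to vehicle-treated cultures. Compound exposure was carried out in a genetically defined yeast strain deficient in DNA damage repair.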
Experiment [2] can be described thus: NCI Yeast Anticancer Drug Screen. Data for the mec2-1 strain (AID 157). As to conditions: S. cerevisiae mec2-1 strain, active compounds read high. The gist of the method: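 Strain: mec2-1 (DNA repair/cell cycle alteration). Compound exposure, then growth measured; inhibition expressed relative to vehicle.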
Experiment [3] is described as follows: NCI Yeast Anticancer Drug Screen. Data for the sgs1 mgt1 strain (AID 161).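 Also: 0% = growth of cultures given vehicle only.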 Conditions: S. cerevisiae sgs1 mgt1 strain, active compounds read high. The gist of the method: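 Mutant yeast exposed to compound; growth scored against vehicle-only wells.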
Experiment [4] is described as follows: NCI Yeast Anticancer Drug Screen. Data for the cln2 rad14 strain (AID 165).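 Also: 0% = growth equal to vehicle treated cultures.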 As to conditions: S. cerevisiae cln2 rad14 strain, active compounds read high. The gist of the method:
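Compounds are applied to the cln2 rad14 yeast strain, and growth is then compared with that of vehicle-treated cultures to give inhibition.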

A short description of experiment [5]: NCI Yeast Anticancer Drug Screen. Data for the bub3 strain (AID 167). As to conditions: S. cerevisiae bub3 mutant strain, active compounds read high. The method in brief: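 Readout: yeast growth inhibition, expressed relative to vehicle-only wells. The test organism is a mutant strain from a panel with lesions in DNA repair or checkpoint genes.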
Experiment [6] can be described thus: NCI Yeast Anticancer Drug Screen. Data for the mlh1 rad18 strain (AID 175). Conditions: S. cerevisiae mlh1 rad18 strain growth inhibition, active compounds read high. The method in brief: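 Read-out is yeast growth inhibition, calculated against vehicle-only controls. The compound was applied to a strain engineered with DNA damage repair alterations.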
Setting [7] is: at 5.0 µM (retest, dose inferred, filed as 0.5).
[8] abbreviates: at 50.0 µM (retest, dose inferred, filed as 5.0).

The panel holds about 79,000 compounds, 15% with a hit somewhere; the sample as a whole holds those more often. A number with no mark means an inactive call. Calls of active or inactive are those of the source. Rule as the data show it: active = growth inhibition above about 70%; inactive = the rest.

`COc1cc(/C=C/C(=O)Sc2ccccc2)cc(OC)c1O`: the growth inhibition is 1% in experiment [1] (setting [7]); 47% in experiment [1] (setting [8]); 74.7% (active) in experiment [1] (at 50.0 µM); 0% in experiment [2] (setting [7]); 58% in experiment [2] (setting [8]); 58.6% in experiment [2] (at 50.0 µM). The growth inhibition in experiment [3] (setting [7]) was -3%; in experiment [3] (setting [8]), 60%; in experiment [3] (at 50.0 µM) it was 59.2%; in experiment [4] (setting [7]), 2%; in experiment [4] (setting [8]), 38%; in experiment [4] (at 50.0 µM), 75.7% (active). The growth inhibition was 2% in experiment [5] (setting [7]); 70% (active) in experiment [5] (setting [8]); 51% in experiment [5] (at 50.0 µM); -2% in experiment [6] (setting [7]); 58% in experiment [6] (setting [8]); 50.6% in experiment [6] (at 50.0 µM).

In the case of `CN(NS(=O)(=O)c1cccc([N+](=O)[O-])c1)c1ccccc1`, the growth inhibition is -2% in experiment [1] (setting [7]); 19% in experiment [1] (setting [8]); 98.7% (active) in experiment [1] (at 50.0 µM); 9% in experiment [2] (setting [7]); 6% in experiment [2] (setting [8]); 98.2% (active) in experiment [2] (at 50.0 µM). The growth inhibition was -2% in experiment [3] (setting [7]); 6% in experiment [3] (setting [8]); 96.5% (active) in experiment [3] (at 50.0 µM); 5% in experiment [4] (setting [7]); 16% in experiment [4] (setting [8]); 95.5% (active) in experiment [4] (at 50.0 µM). Further, the growth inhibition is 0% in experiment [5] (setting [7]); 39% in experiment [5] (setting [8]); 98.8% (active) in experiment [5] (at 50.0 µM); -10% in experiment [6] (setting [7]); 41% in experiment [6] (setting [8]); 98.8% (active) in experiment [6] (at 50.0 µM).

As to `O=C1CC(c2ccccc2)NN1` (stereo not drawn), the growth inhibition in experiment [1] (setting [7]) is -108%; in experiment [1] (setting [8]), 92% (active); in experiment [1] (at 50.0 µM) it was 90.9% (active); in experiment [2] (setting [7]), -42%; in experiment [2] (setting [8]), 94% (active); in experiment [2] (at 50.0 µM) it was 90.5% (active). Moreover, the growth inhibition in experiment [3] (setting [7]) was -51%; in experiment [3] (setting [8]), 89% (active); in experiment [3] (at 50.0 µM) it was 69.8%; in experiment [4] (setting [7]), -62%; in experiment [4] (setting [8]) it was 93% (active); in experiment [4] (at 50.0 µM), 87.8% (active). Also, the growth inhibition in experiment [5] (setting [7]) was -71%; in experiment [5] (setting [8]) it was 87% (active); in experiment [5] (at 50.0 µM), 88.2% (active); in experiment [6] (setting [7]), -114%; in experiment [6] (setting [8]), 93% (active); in experiment [6] (at 50.0 µM), 86.5% (active).

In the case of `C=C1CC23CCC4C(C)(C(=O)O)CCCC4(C)C2CCC1C3` (stereo not drawn), the growth inhibition was 27% in experiment [1] (setting [7]); 98% (active) in experiment [1] (setting [8]); 90.5% (active) in experiment [1] (at 50.0 µM); 40% in experiment [2] (setting [7]); 98% (active) in experiment [2] (setting [8]); 91% (active) in experiment [2] (at 50.0 µM). Also, the growth inhibition in experiment [3] (setting [7]) was 18%; in experiment [3] (setting [8]), 97% (active); in experiment [3] (at 50.0 µM), 90% (active); in experiment [4] (setting [7]), 19%; in experiment [4] (setting [8]) it was 97% (active); in experiment [4] (at 50.0 µM) it was 87.2% (active). Further, the growth inhibition in experiment [5] (setting [7]) was 13%; in experiment [5] (setting [8]), 97% (active); in experiment [5] (at 50.0 µM), 89.3% (active); in experiment [6] (setting [7]) it was 49%; in experiment [6] (setting [8]), 98% (active); in experiment [6] (at 50.0 µM) it was 82% (active).

For the molecule `CC(=O)c1c(O)ccc2nc3ccccc3nc12`, the growth inhibition is 11% in experiment [1] (setting [7]); 87% (active) in experiment [1] (setting [8]); 94% (active) in experiment [1] (at 50.0 µM); 20% in experiment [2] (setting [7]); 92% (active) in experiment [2] (setting [8]); 91.5% (active) in experiment [2] (at 50.0 µM). The growth inhibition in experiment [3] (setting [7]) was 14%; in experiment [3] (setting [8]), 89% (active); in experiment [3] (at 50.0 µM), 82.6% (active); in experiment [4] (setting [7]), 12%; in experiment [4] (setting [8]), 86% (active); in experiment [4] (at 50.0 µM), 82.8% (active). The growth inhibition in experiment [5] (setting [7]) was 22%; in experiment [5] (setting [8]), 85% (active); in experiment [5] (at 50.0 µM), 92% (active); in experiment [6] (setting [7]), 39%; in experiment [6] (setting [8]), 91% (active); in experiment [6] (at 50.0 µM) it was 94.5% (active).

With `COC(=O)c1ccc(-c2ccccc2)cc1`, the growth inhibition in experiment [1] (setting [7]) was -1%; in experiment [1] (setting [8]) it was 83% (active); in experiment [1] (at 50.0 µM), 82.3% (active); in experiment [2] (setting [7]), 1%; in experiment [2] (setting [8]), 94% (active); in experiment [2] (at 50.0 µM), 99.2% (active). In addition, the growth inhibition in experiment [3] (setting [7]) was 3%; in experiment [3] (setting [8]) it was 82% (active); in experiment [3] (at 50.0 µM) it was 98% (active); in experiment [4] (setting [7]), -2%; in experiment [4] (setting [8]), 55%; in experiment [4] (at 50.0 µM) it was 44.2%. Moreover, the growth inhibition in experiment [5] (setting [7]) was 10%; in experiment [5] (setting [8]), 92% (active); in experiment [5] (at 50.0 µM), 96% (active); in experiment [6] (setting [7]), 2%; in experiment [6] (setting [8]), 86% (active); in experiment [6] (at 50.0 µM) it was 96.8% (active).
